This excerpt belongs to a sample that is enriched for hits.
HTT-AS act – activators of huntingtin-antisense promoter activity | HEK293 HTT-AS promoter firefly luciferase reporter, 24 h; response scale: percent change from vehicle, -100% = no light | Potency, µM (titrated, usually from 57.5 µM), inactives show at the highest dose activity change, positive = activation, usual class: activators | actives 0.24% (n = 48,000) | AID 1508624; note: nearly all actives have a fitted effect of over 55% in size
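HEK293 cells carrying firefly luciferase reporters were seeded at 2,500 per well in Opti-MEM and cultured for 24 h. They were then treated with compounds at up to 57.5 uM final for 24 h at 37 degrees C before Dual-Glo luminescence readout.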
NTMT1 inhibitor – NTMT1 methyltransferase inhibition; NTMT1 MTase-Glo SAH luminescence, purified enzyme; AID 1645870; actives 2.5% (n = 59,000); Potency, µM (series often up to 114 µM), inactives show at the top dose activity change, negative = inhibition, most hits filed as inhibitors; Q9BV86;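 note: plate controls were DMSO vehicle for no effect and no enzyme for full effect; nearly all actives have a fitted effect of over 65% in size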
Target sequence (Q9BV86 whole entry, looked up): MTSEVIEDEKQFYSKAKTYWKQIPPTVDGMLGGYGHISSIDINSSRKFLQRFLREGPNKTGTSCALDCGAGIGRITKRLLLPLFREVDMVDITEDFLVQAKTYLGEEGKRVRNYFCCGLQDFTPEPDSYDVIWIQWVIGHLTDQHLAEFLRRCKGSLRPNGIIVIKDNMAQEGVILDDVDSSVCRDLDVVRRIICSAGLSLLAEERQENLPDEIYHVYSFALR
HTT prom inh – inhibitors of huntingtin promoter activity; HEK293 HTT promoter firefly luciferase reporter, 24 h; Potency, µM (highest dose often 57.5 µM), for the others: at the top dose activity change, negative = inhibition, usual class: inhibitors; actives 0.93% (n = 48,000); note: nearly all actives have a fitted effect of over 50% in size
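HEK293 Fluc reporter, 2,500 cells/well, 24 h pre-culture; cpds up to 57.5 uM final, 24 h 37 degrees C; Dual-Glo, 10 min RT; normalized vehicle = 0%, zero RLU = -100%.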
Starred values were filed as active, the others as inactive; ? = inconclusive; / = not tested or not shown; ! = not confirmed by another sample; [ ] = another dose, or the depositor's remark. Calls come from the whole dose curve; as a rule, active = well fitted curve in the direction sought with a large enough effect; inconclusive = small, poorly fitted or top-dose-only effect, or another doubt; inactive = no such curve, though single readings can be large; an effect the other way counts as inactive or inconclusive. Potency is the fitted concentration of half-maximal effect.

SMILES | HTT-AS act | NTMT1 inhibitor | HTT prom inh
O=C(Nc1ccc(-n2ccnc2)c(F)c1)Nc1nnc(-c2ccncc2)s1 | / | -7.8% | /
COc1ccc(Cl)cc1NS(=O)(=O)c1cc(Br)cc2c1N(C(=O)C1CC1)CC2 | -36.7% | 4.2% | ?
Nc1ncnc2c1ncn2[C@@H]1O[C@H](CO)[C@@H](O)[C@@H]1O | -3.1% | -9.1% | 0.2%
Cc1nc2cccc(N)c2c(=O)n1C1CCC(=O)NC1=O (stereo not given) | / | 4.0% | /
O=C(Nc1cccc(Cl)c1)C(Cc1ccccc1)n1cccc1 (stereo not given) | -26.4% | 6.8% | -20.2%
CN1CCC(c2c(O)cc(O)c3c(=O)cc(-c4ccccc4Cl)oc23)C(O)C1 (stereo not given) | / | 35.5µM* | /
COc1ccc(OC)c(CCNc2ncnc3onc(C)c23)c1 | -71.0% | -11.6% | 15.8µM*
COc1cc2c(Nc3ccc(Br)cc3F)ncnc2cc1OCC1CCN(C)CC1 | -3.4% | 35.5µM*! | 10.7%
O=C(Nc1nc2c(Cl)cccc2s1)c1ccc(S(=O)(=O)N2CCc3ccccc32)cc1 | -41.7% | 10.5% | ?
COc1cc2ncnc(Nc3cccc(Cl)c3)c2cc1OC | -12.2% | 25.1µM* | 1.0%
CCOc1ccc(CCNC(=O)c2ccnn2Cc2cccc(C)c2)cc1OCC | / | 13.0% | /
COc1ccc(/C=C/C(=O)Nc2ccccc2C(=O)O)cc1OC | / | 24.7%[57.5 µM] | /
CN1CCC(c2c(O)cc(O)c3c(=O)cc(-c4ccccc4Cl)oc23)C1CO (stereo not given) | / | 50.1µM* | /
Cc1ccc2nc3sc(C(=O)N4CCC(C(N)=O)CC4)cc3cc2c1 | / | 1.7%[57.5 µM] | /
COc1cc2c(Nc3ccc(NC(=O)c4ccccc4)cc3)ncnc2cc1OCCCN1CCOCC1 | -15.5% | -9.2% | 4.7%
CC(C)c1ccc(NC(=O)c2cc(S(=O)(=O)NCCc3ccccc3)ccc2F)cc1 | -33.4% | 4.7% | ?
Nc1ccc(C(=O)O)cc1 | 2.6% | 0.6%[57.5 µM] | 11.5%
[2H]C([2H])([2H])C(OC(=O)[C@H](C)N[P@](=O)(OC[C@H]1O[C@@H](n2ccc(=O)[nH]c2=O)[C@](C)(F)[C@@H]1O)Oc1ccccc1)C([2H])([2H])[2H] | / | 6.9% | /
C=CCC1=C[C@]2(OC)[C@H](C)[C@@H](c3ccc(OC)c(OC)c3)O[C@]2(OC)CC1=O | / | 19.4%[29.8 µM] | /
COC(=O)c1ccc(O)c2ncc(N3CC[C@H](N)C3)cc12 | / | 4.3% | /
CC(=O)c1ccc(N2CCN(C(=O)C3CCN(S(=O)(=O)c4c(C)noc4/C=C/c4ccc(C)cc4)CC3)CC2)cc1 | -35.0% | -19.9% | ?
CCOc1ccc(/C=C2\SC(=O)N(CCN)C2=O)cc1 | / | -12.0% | /
CC(=O)Nc1cccc(-c2nc(-c3ccccc3)no2)c1 | 1.12µM* | -13.7% | 55.6%
Cc1ccc(/C=C/C(=O)Nc2ccc3nc(N4CCC(C)CC4)cc(C)c3c2)cc1 | -8.4% | 89.1µM* | -7.9%
Cn1cc(C2=C(c3ccc(Cl)cc3Cl)C(=O)NC2=O)c2ccccc21 | / | 2.4% | /
SMILES | HTT-AS act | NTMT1 inhibitor | HTT prom inh
CCN(CC)CCNC(=O)c1ccc2nc(-c3ccccc3)c(-c3ccc(CN4CCC(n5c(=O)[nH]c6ccccc65)CC4)cc3)nc2c1 | -25.5% | ? | ?
O=C(CC(c1ccccc1)c1ccccc1)N1CCN(C(c2ccccc2)c2ccccc2)CC1 | / | 5.3%[57.5 µM] | /
CS(=O)(=O)c1ccc(C(=O)OC(C(=O)NC2C3CC4CC(C3)CC2C4)c2ccccc2)cc1[N+](=O)[O-] (stereo not given) | / | 4.2% | /
CCOC(=O)/C=C(C)/C=C/C=C(C)/C=C/c1c(C)cc(OC)c(C)c1C | -8.2% | 10.2%[57.5 µM] | 6.8%
CC(=O)c1ccc(N2CCN(C(=O)Nc3ccc(C(C)C)cc3)CC2)cc1 | -58.5% | -2.2% | 22.4µM*
CC(C)c1ccccc1-c1ncc(N)c(NCc2ccc(-c3cccnc3)cc2)n1 | / | 8.6%[57.5 µM] | /
Cc1cc2c(C(C)C)c(O)c(O)c(C=O)c2c(O)c1-c1c(C)cc2c(C(C)C)c(O)c(O)c(C=O)c2c1O | -88.7% | 20µM*! | ?
O=C(OCC#CCSc1nnc(-c2ccc3ccccc3c2)o1)c1cc2ccccc2s1 | / | 2.4% | /
Cc1cc(=O)c2c(O)c3c(O)cc(=O)c4c3c3c(cc(O)c1c23)C(C)(C)C=4O | -11.9% | 3.55µM*! | -8.1%
COc1ccc2c(c1)C(c1ccc(F)cc1)=C(CN1CCCC1)CO2 | / | 5.9% | /
